Compound activity deposited in PubChem BioAssay by several laboratories.
SENP8 block-1: blocks human SENP8 cleavage of Nedd8 substrate; hit rate 0.64% among 360,000; inhibition, % at 20 µM; recombinant SENP8, Nedd8 substrate fluorescence; AID 602440; in the data active means inhibition mostly above about 40%, no sharp cut-off; inactive means mostly below about 27%
Target sequence (Q96LD8 whole entry, looked up): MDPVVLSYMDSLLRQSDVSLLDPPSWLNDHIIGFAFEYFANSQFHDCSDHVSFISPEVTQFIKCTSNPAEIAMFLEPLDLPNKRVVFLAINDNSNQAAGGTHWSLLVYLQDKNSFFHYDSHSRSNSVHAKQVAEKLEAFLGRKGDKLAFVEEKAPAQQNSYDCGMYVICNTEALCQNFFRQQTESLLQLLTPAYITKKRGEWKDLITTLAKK
SENP7 inh: SENP7 protease inhibition; AID 434973; inhibition, % at 5 µM; recombinant SENP7, Z-RLRGG-aminoluciferin luminescence, 40 min; hit rate 1.5% among 330,000;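 active means inhibition above about 50% at the single test dose, limit read from the data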
EBI2 block: antagonists of human EBI2 receptor | EBI2 beta-arrestin recruitment, luminescence, 7a,25-OHC stimulated | inhibition, % at 5 µM | hit rate 0.81% among 360,000 | AID 651636; in the data active means inhibition above about 38%;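 further: enzyme fragment complementation signal reports receptor beta-arrestin coupling in cells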
Target sequence (P32249 whole entry, looked up, the tested form may be a part): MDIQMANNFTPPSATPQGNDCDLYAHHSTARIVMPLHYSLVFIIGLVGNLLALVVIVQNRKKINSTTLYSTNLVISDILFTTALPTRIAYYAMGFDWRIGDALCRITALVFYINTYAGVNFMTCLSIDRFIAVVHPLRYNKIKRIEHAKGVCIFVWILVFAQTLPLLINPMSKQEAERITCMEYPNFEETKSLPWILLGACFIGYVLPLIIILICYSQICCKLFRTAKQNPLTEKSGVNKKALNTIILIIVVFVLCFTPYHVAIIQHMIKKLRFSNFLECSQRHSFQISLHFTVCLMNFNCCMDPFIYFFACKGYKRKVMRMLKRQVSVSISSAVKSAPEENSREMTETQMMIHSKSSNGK
SENP8 block-2: SENP8 protease inhibition. purified SENP8, Z-RLRGG-aminoluciferin cleavage, luminescence. inhibition, % at 10 µM. AID 2540. Q96LD8. hit rate 1.2% among 330,000; in the data active means inhibition above about 50%
SENP6 block: blocks the human protease SENP6; Q9GZR1; Recombinant SENP6 catalytic domain, aminoluciferin luminescence; inhibition, % at 10 µM; hit rate 1.8% among 330,000; AID 2599;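 active means inhibition above about 50% at the single tested dose, limit read from the data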
AHR activator: human AHR activation. P35869. AHR-responsive luciferase reporter cells, luminescence. activation, % at 5 µM. hit rate 2.5% among 320,000; in the data active means activation above about 47%
Hits are given with their value; i = inactive; nt = no result given. Sampled rows, rich in hits. Any-hit rate of the full collection: about 5%.

SMILES	SENP8 block-1	SENP7 inh	EBI2 block	SENP8 block-2	SENP6 block	AHR activator
COc1ccccc1NC(=O)Cc1nn(C)c(=O)c2ccccc12	i	i	i	i	i	64
C[C@@H]1CNC(=O)c2c(C(=O)NCC(=O)OC(C)(C)C)ncn21	i	nt	i	nt	nt	nt
COc1ccc(/C=C/c2nc(-c3ccccc3O)n(-c3ccccc3)n2)cc1	i	i	i	i	i	i
c1ccc2c(N3CCOCC3)nc(-c3ccncc3)nc2c1	i	i	i	i	i	i
COc1ccc(-c2nc(NC3=NCCCCC3)sc2C)cc1	i	i	i	i	i	73
COC(=O)c1oc2ccccc2c1N	i	i	i	i	i	77.0
CCOC(=O)C1(CCOC)CCN(C(C)CCc2ccc(OC)cc2)CC1 (stereo unspecified)	i	i	i	i	i	i
COCCNC(=S)N/N=C(\C)c1ccc(OC)cc1	i	i	i	i	i	54
C=CCNC(=S)Nc1c(C(=O)OC)[nH]c2cc(OC)ccc12	i	i	i	i	i	77
COCCn1c(SCC(=O)Nc2ccc(NC(C)=O)cc2)nc2c([nH]c3ccccc32)c1=O	i	i	i	i	i	74
Cc1nc2nc(-c3ccc(Cl)cc3)nn2c(C)c1Cl	nt	i	nt	i	i	53
Cc1ccc(S(=O)(=O)N2CCOCC2)cc1N/N=C(\C#N)c1nc2ccccc2[nH]1	i	i	i	i	i	59
CCn1c(SCC(=O)Nc2cccc(NC(C)=O)c2)nc2c([nH]c3ccccc32)c1=O	i	i	i	i	i	57
O=C(CCn1c(=S)oc2ccccc21)NCCC1=CCCCC1	i	i	i	i	i	i
COc1cc(OC)c(/C=C2\C(=O)Nc3ccccc32)c(OC)c1	nt	i	nt	i	i	79
CCOC(=O)C1CCN(Cc2ccc(OC)c(OCc3ccccc3)c2)CC1	i	i	i	i	i	i
CC(=NO)c1cc(Br)c2cccc3c2c1CC3	i	nt	i	nt	nt	nt
O=C(Nn1c(-c2ccccc2)nc2ccccc2c1=O)c1cccs1	i	i	i	i	i	51.0
O=C(CNC(=O)c1cccs1)c1ccc([N+](=O)[O-])cc1	i	i	i	i	i	78
COc1ccc(S(=O)(=O)N2CCN(C(=O)CCC3CCCC3)CC2)cc1	i	i	i	i	i	i
COc1ccc(-n2nnc3c(SC(C(C)=O)C(=O)N(C)C)ncnc32)cc1 (stereo unspecified)	i	i	i	i	i	66
COc1ccc(CC(=O)NNS(=O)(=O)c2ccc(F)cc2)cc1	i	i	i	i	i	i
Cc1cc(Cl)c(S(N)(=O)=O)cc1OCC(=O)NC1CCCCC1	i	i	i	i	i	i
N#CC(C#N)=NNc1ccc(S(=O)(=O)N2CCCC2)cc1	47	i	i	i	i	i
O=[N+]([O-])c1ccc(S(=O)(=O)NN=Cc2ccc(Cl)c(Cl)c2)cc1	i	nt	i	nt	nt	nt
SMILES	SENP8 block-1	SENP7 inh	EBI2 block	SENP8 block-2	SENP6 block	AHR activator
C[C@@H]1CN([C@@H](C)CO)S(=O)(=O)c2ccc(-c3ccc(C#N)cc3)cc2O[C@@H]1CN(C)Cc1ccccn1	i	nt	i	nt	nt	nt
CSc1ccc(OC2(C)CCN(Cc3cc4ccccc4o3)C2)cc1 (stereo unspecified)	i	nt	i	nt	nt	nt
CCOc1ncccc1C(=O)Nc1cccc(-c2nc3cccnc3s2)c1	i	i	i	i	i	50
COc1ccc(NC(=S)NNC(=S)Nc2cccc(C(F)(F)F)c2)cc1	i	i	i	i	i	i
Cc1cc(C(=O)COc2cc(F)ccc2[N+](=O)[O-])c(C)n1C1CC1	i	i	i	i	i	76
CCc1ccc2nc(N)sc2c1	i	i	i	i	i	i
N#Cc1ccc(-c2ccccc2)nc1SCC(=O)c1cc2ccccc2oc1=O	i	i	i	i	i	55
COC(=O)c1ccc2nc(NC(=O)C3CCCCC3)sc2c1	i	i	i	i	i	i
CCOc1ccc(N(C)S(=O)(=O)c2ccc3[nH]cc(C(=O)NCCCOC)c(=O)c3c2)cc1	i	i	i	i	i	48
Cc1nn(CCCC(=O)Nc2cc(Oc3ccccc3)cc([N+](=O)[O-])c2)c(C)c1[N+](=O)[O-]	i	i	i	i	i	i
Cn1c(=O)c2c(ncn2CC(=O)OCC(=O)Nc2cc(Cl)ccc2Cl)n(C)c1=O	i	i	i	i	i	i
O=C(NCc1nc2ccccc2[nH]1)C1=C[C@@H](c2ccccc2)C[C@@H](OCCCCO)O1	i	i	i	i	i	57
CCOC(=O)c1c(-c2ccc(C)o2)csc1NC(=S)NC(=O)N(C)C	i	i	i	i	i	57
c1ccc(CCc2nc3ccccc3[nH]2)cc1	i	i	i	i	i	i
CC(C)(C)OC(=O)N1CCC(NC(=O)c2[nH]cnc2C(=O)Nc2ccccc2F)CC1	i	nt	i	nt	nt	nt
CCCn1nc(NC(C)=O)c2cc3cccc(C)c3nc21	i	i	i	i	i	48
Nc1ccccc1N1C(=O)c2cccc3cccc(c23)C1=O	i	i	i	i	i	67
O=C(Nc1ccc(NC(=O)c2cccc([N+](=O)[O-])c2)cc1)c1cccc([N+](=O)[O-])c1	i	i	i	i	i	i
C=CCn1c(O)c(N=Nc2ccccc2[N+](=O)[O-])c2ccccc21	46.5	nt	i	nt	nt	nt
COc1cc(C#Cc2c(-c3cncn3C)n(C)c3ccc(-c4ccc(OC)c(OC)c4)cc23)cc(OC)c1	i	i	i	i	i	68
COc1ccc(Nc2nc(N)nc(CSc3n[nH]c(-c4ccccc4)n3)n2)cc1	i	i	i	i	i	48.6
NS(=O)(=O)c1ccc(NC2=CC(c3ccc([N+](=O)[O-])cc3)N(c3ccc(S(N)(=O)=O)cc3)C2=O)cc1 (stereo unspecified)	i	i	i	i	i	i
COCCCn1cc(C(=O)c2cc(OC)ccc2OCC(=O)N2CCCCC2C)cc(C#N)c1=O (stereo unspecified)	i	i	i	i	i	i
S=C(NCc1ccco1)Nc1cc(-c2ccccc2)[nH]n1	i	i	i	i	i	73.7
O=C(CC1Nc2ccccc2NC1=O)NCc1cccnc1 (stereo unspecified)	i	i	i	i	i	49
SMILES	SENP8 block-1	SENP7 inh	EBI2 block	SENP8 block-2	SENP6 block	AHR activator
Cc1nc(NC(=O)c2cccnc2)ccc1Br	i	i	i	i	i	i
O=C(CN1CCN(Cc2ccccc2)CC1)Nc1ccc([N+](=O)[O-])cc1C(=O)Nc1ccccc1F	i	i	i	i	i	i
N/C(=N\OC(=O)c1cc(Cl)ccc1Cl)c1ccncc1	i	i	i	i	i	i
CC(C)NC(=O)C1(C)CSCC(=O)N1CC(F)(F)F (stereo unspecified)	i	nt	i	nt	nt	nt
CCN(CC)c1ccc(/C=C2\C(=O)N(c3nnc(C)c(=O)[nH]3)N=C2C)cc1	i	i	63	i	i	i
COc1ccc(-c2csc(Nc3ncccn3)n2)cc1C	i	i	i	i	i	i
CCc1c(O)nc2sc3ccccc3n2c1=O	40	i	i	i	i	i
